This passage reports outcome and AC50 results from PubChem BioAssay (EPA / NIEHS).

A short description of assay [1]: ACEA_ER_80hr: ACEA Biosciences xCELLigence Real-Time Cell Analysis on Estrogen Receptor Agonism for Proliferation (AID 2282667; active = hit-call score of the fitted dose curve at least 0.9, where 1 is the maximum). The following applies: T47D proliferation, impedance (xCELLigence), 80 h. The method, boiled down:
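Real-time electrical impedance tracked growth of the human breast line T47D, with the 80 h post-dosing value used. Dosing spanned eight 1:4 steps down from a 100 uM final top concentration, run in duplicate.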

The nature of assay [2]: ATG_CRE_CIS: Attagene CIS-FACTORIAL HepG2 Assay for human cAMP Responsive Element (CRE) binding protein 3 (AID 2282926). The settings on record: HepG2 CRE cis-reporter, Attagene multiplexed mRNA; actives raise or lower the signal. The procedure, abridged: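 Assay format: transient reporter transfection of HepG2, 24 h treatment, total RNA isolation with DNase I step. Reporter abundance read by fluorescence after PCR and capillary separation; DMSO-normalised gain or loss fitting.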

Assay [3] deals with CCAAT/enhancer-binding protein beta (Homo sapiens) (UniProt P17676). Kind of assay: ATG_C_EBP_CIS: Attagene CIS-FACTORIAL HepG2 Assay for human CCAAT/Enhancer Binding Protein (C/EBP) beta (AID 2282927). The settings on record: HepG2 Attagene cis-factorial transcription factor reporter; actives raise or lower the signal. The method, boiled down:
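HepG2, transient MRTU transfection, 24 h treatment. RT-PCR plus CE fluorescence; DMSO negative control, bidirectional fit.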

Assay [4] in a line: ATG_CMV_CIS: Attagene CIS-FACTORIAL HepG2 Assay for human CMV (Internal Marker) (AID 2282928).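 Note: endpoint acts as a background internal control marker rather than a target.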 The settings on record: HepG2 CMV promoter reporter, transcription factor profiling; actives raise or lower the signal. The procedure, abridged:
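Reporter transcripts from transfected HepG2 cells are isolated after 24 h of chemical dosing, reverse-transcribed and amplified. Fragments labeled with 6-FAM are cut with HpaI and quantified by capillary electrophoresis; DMSO defines baseline.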

Assay [5] in a line: ATG_DR4_LXR_CIS: Attagene CIS-FACTORIAL HepG2 Assay for human Liver X Receptor (LXR), DR4 submotif (AID 2282929). The following applies: HepG2 Attagene DR4 cis-reporter, mRNA transcription; actives raise or lower the signal. The procedure, abridged:
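Fluorescence intensity of labelled reporter cDNA fragments, separated by capillary electrophoresis, gives the signal. HepG2 cells bearing cis-regulated reporter constructs were treated 24 h; activity fitted bidirectionally relative to DMSO negative control.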

Assay [6] concerns the target Aryl hydrocarbon receptor (Homo sapiens) (UniProt P35869). Kind of assay: ATG_Ahr_CIS: Attagene CIS-FACTORIAL HepG2 Assay for human Aryl Hydrocarbon Receptor (Ahr) (AID 2282930). The following applies: HepG2 AhR cis-factorial reporter transcription; actives raise or lower the signal. The method, boiled down:
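Endogenous factor activity is tracked through cis-promoter reporter units transfected into HepG2 cells. Transcript levels at 24 h are read by fluorescent RT-PCR and capillary electrophoresis, with activity in either direction scored relative to DMSO.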

Assay [7] is described as follows: ATG_AP_1_CIS: Attagene CIS-FACTORIAL HepG2 Assay for human Activator Protein 1 (AP-1) (AID 2282931). The following applies: HepG2 Attagene cis-factorial AP-1 reporter mRNA; actives raise or lower the signal. The procedure, abridged:
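Multiplexed HepG2 reporter assay, 24 h dosing. mRNA induction detected by RT-PCR plus capillary electrophoresis. Activity fitted in both directions against DMSO.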

Assay [8] can be described thus: ATG_AP_2_CIS: Attagene CIS-FACTORIAL HepG2 Assay for human Activator Protein 2 (AP-2) (AID 2282932). The following applies: HepG2 AP-2 cis-reporter, Attagene transcription factor profiling; actives raise or lower the signal. The method, boiled down: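 Read-out: fluorescent reporter mRNA via RT-PCR and capillary electrophoresis, 24 h post-dose in transiently transfected HepG2. Endogenous factors drive cis-promoter reporters; gain or loss of signal fitted bidirectionally against DMSO.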

The nature of assay [9]: ATG_BRE_CIS: Attagene CIS-FACTORIAL HepG2 Assay for human Bone Morphogenetic Protein (BMP) Response Element (BRE) (AID 2282933). The following applies: HepG2 BMP response element reporter, Attagene transcription factor profiling; actives raise or lower the signal. The method, boiled down: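 Endogenous transcription factor activity at a BMP response element was monitored in transfected HepG2 cells 24 h after dosing. Fluorescent RT-PCR products were resolved by capillary electrophoresis, and activity was fitted in both directions versus DMSO.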

Assay [10] has as its target Retinoic acid receptor alpha (Homo sapiens) (UniProt P10276). Kind of assay: ATG_DR5_RAR_CIS: Attagene CIS-FACTORIAL HepG2 Assay for human Retinoic Acid Receptor Alpha (RARE), DR5 submotif (AID 2282934). The settings on record: HepG2 Attagene cis-factorial RARE DR5 reporter, mRNA; actives raise or lower the signal. The method, boiled down:
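After 24 h of chemical exposure, transiently transfected HepG2 cells were lysed for total RNA; the DR5-regulated reporter transcript was quantified via RT-PCR and capillary electrophoresis, with activity fitted bidirectionally against DMSO.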

The target in assay [11] is Transcription factor E2F1 (Homo sapiens) (UniProt Q01094). Kind of assay: ATG_E2F_CIS: Attagene CIS-FACTORIAL HepG2 Assay for human E2F Transcription Factor 1 (AID 2282935). The following applies: HepG2 Attagene cis-reporter, E2F reporter RNA transcripts; actives raise or lower the signal. The method, boiled down: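 Transient MRTU transfection of HepG2; 24 h compound exposure; RNA → oligo(dT) RT → PCR → FAM label → HpaI cut → CE fluorescence. Gain/loss of signal fit against DMSO.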

The nature of assay [12]: ATG_E_Box_CIS: Attagene CIS-FACTORIAL HepG2 Assay for human Enhancer Box (E-box) (AID 2282936). The following applies: HepG2 E-box cis-reporter transcription, actives raise or lower the signal. The method, boiled down:
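Transiently transfected HepG2, endogenous TF-driven reporters, 24 h dosing. Readout: RT-PCR plus capillary electrophoresis of fluorescent reporter fragments. Gain or loss of signal fitted bidirectionally against DMSO baseline.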

A short description of assay [13]: ATG_M_61_CIS: Attagene CIS-FACTORIAL HepG2 Assay for M61 Transcription Factor (Internal Marker) (AID 2282937). The settings on record: HepG2 Attagene CIS-FACTORIAL M61 internal marker reporter; actives raise or lower the signal. The procedure, abridged: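 Endogenous transcription factor activity in HepG2 is read through transiently transfected cis-element reporter units. After 24 h dosing, RNA undergoes reverse transcription, PCR and primer extension with 6-FAM before capillary electrophoresis; DMSO-referenced bidirectional fit.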

Assay [14] is described as follows: ATG_EGR_CIS: Attagene CIS-FACTORIAL HepG2 Assay for human Early Growth Response 1 (EGR1) (AID 2282938). The settings on record: HepG2 Attagene CIS-FACTORIAL EGR reporter mRNA; actives raise or lower the signal. The method, boiled down:
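Activity is taken as induction or loss of reporter mRNA versus DMSO, fitted bidirectionally. Transcripts from cis-regulated reporter units in transiently transfected HepG2 were measured after 24 h by RT-PCR with capillary electrophoresis.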

A short description of assay [15]: ATG_M_19_CIS: Attagene CIS-FACTORIAL HepG2 Assay for M19 Transcription Factor (Internal Marker) (AID 2282939). The following applies: HepG2 Attagene CIS-FACTORIAL M19 internal marker reporter; actives raise or lower the signal. The method, boiled down: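 Background-control endpoint from a multiplexed HepG2 reporter panel. Cells carrying cis-regulated reporter constructs are treated 24 h, then reporter transcripts are amplified, fluorescently labelled and sized by capillary electrophoresis. DMSO defines baseline.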

Assay [16] in a line: ATG_ERE_CIS: Attagene CIS-FACTORIAL HepG2 Assay for Estrogen Response Element (ERE) (AID 2282940). The settings on record: HepG2 ERE cis-reporter, Attagene RNA transcript; actives raise or lower the signal. The procedure, abridged:
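Cells used were human hepatoma HepG2, transfected with multiple reporter transcription units under cis-regulatory promoters. Reporter mRNA, read 24 h post-dosing via fluorescent RT-PCR products on capillary electrophoresis, was fitted bidirectionally relative to DMSO.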

Assay [17] in a line: ATG_Ets_CIS: Attagene CIS-FACTORIAL HepG2 Assay for human Erythroblast Transformation Specific (ETS) (AID 2282941). The following applies: HepG2 ETS cis-reporter transcription, actives raise or lower the signal. The procedure, abridged:
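Bidirectional fit versus DMSO of reporter mRNA signal, detected by RT-PCR and capillary electrophoresis in HepG2 cells transiently transfected with cis-element reporters and dosed 24 h.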

Assay [18] concerns the target Hepatocyte nuclear factor 3-beta (Homo sapiens) (UniProt Q9Y261). Kind of assay: ATG_FoxA2_CIS: Attagene CIS-FACTORIAL HepG2 Assay for human Forkhead box A2 (FOXA2) (AID 2282942). The following applies: HepG2 cis-reporter transcription factor activity, 24 h; actives raise or lower the signal. The method, boiled down: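 Reporter transcript induction is measured by fluorescence after capillary electrophoresis of RT-PCR products from HepG2 cells exposed 24 h. Cis-regulated reporter units report endogenous factor activity; curves fitted both directions against DMSO.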

Assay [19] is described as follows: ATG_FoxO_CIS: Attagene CIS-FACTORIAL HepG2 Assay for human Forkhead box O (FoxO) (AID 2282943). The following applies: HepG2 Attagene cis-reporter, FoxO element, mRNA; actives raise or lower the signal. The procedure, abridged: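 Transfected HepG2 reporter cells exposed to test chemical for 24 h; reporter RNA measured by reverse transcription, PCR and fluorescent capillary electrophoresis; curves fitted for increases and decreases against DMSO.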

Assay [20] is described as follows: ATG_GATA_CIS: Attagene CIS-FACTORIAL HepG2 Assay for human GATA Binding Protein (AID 2282944). The settings on record: HepG2 GATA cis-element reporter, Attagene multiplex mRNA; actives raise or lower the signal. The procedure, abridged: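 Endogenous transcription factor activity was captured through cis-promoter-driven reporters in transfected HepG2 cells. After 24 h exposure, reporter transcripts were quantified by RT-PCR with fluorescent capillary electrophoresis, and responses fitted both directions against DMSO.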

Results filed as inconclusive are left out. The source made the active and inactive calls. Rule for the calls, unless noted: active = hit-call score of the fitted dose curve at least 0.9, where 1 is the maximum; inactive = score below 0.9.

Chain of CCAAT/enhancer-binding protein beta (Homo sapiens) (P17676 whole entry, looked up): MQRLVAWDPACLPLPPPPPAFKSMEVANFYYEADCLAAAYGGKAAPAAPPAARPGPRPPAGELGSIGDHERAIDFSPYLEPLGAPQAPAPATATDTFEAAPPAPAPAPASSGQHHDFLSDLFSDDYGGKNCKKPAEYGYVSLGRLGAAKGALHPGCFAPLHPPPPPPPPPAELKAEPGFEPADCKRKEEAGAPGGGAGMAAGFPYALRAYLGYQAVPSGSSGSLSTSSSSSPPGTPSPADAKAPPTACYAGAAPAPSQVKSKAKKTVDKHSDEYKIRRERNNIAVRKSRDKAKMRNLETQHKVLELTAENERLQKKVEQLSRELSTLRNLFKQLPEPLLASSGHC
Chain of Transcription factor E2F1 (Homo sapiens) (Q01094 whole entry, looked up): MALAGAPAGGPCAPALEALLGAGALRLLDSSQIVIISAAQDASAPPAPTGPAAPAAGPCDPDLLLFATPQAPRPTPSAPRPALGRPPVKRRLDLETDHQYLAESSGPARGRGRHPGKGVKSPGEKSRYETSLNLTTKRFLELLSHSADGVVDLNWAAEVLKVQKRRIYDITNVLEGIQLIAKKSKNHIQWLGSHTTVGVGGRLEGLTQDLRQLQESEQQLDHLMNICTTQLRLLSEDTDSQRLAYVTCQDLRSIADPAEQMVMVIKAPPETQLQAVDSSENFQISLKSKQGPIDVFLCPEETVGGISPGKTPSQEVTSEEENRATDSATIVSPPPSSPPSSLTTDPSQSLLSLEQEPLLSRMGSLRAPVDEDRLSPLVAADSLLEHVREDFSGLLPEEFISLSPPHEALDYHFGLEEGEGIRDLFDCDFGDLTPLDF
Chain of Hepatocyte nuclear factor 3-beta (Homo sapiens) (Q9Y261 whole entry, looked up): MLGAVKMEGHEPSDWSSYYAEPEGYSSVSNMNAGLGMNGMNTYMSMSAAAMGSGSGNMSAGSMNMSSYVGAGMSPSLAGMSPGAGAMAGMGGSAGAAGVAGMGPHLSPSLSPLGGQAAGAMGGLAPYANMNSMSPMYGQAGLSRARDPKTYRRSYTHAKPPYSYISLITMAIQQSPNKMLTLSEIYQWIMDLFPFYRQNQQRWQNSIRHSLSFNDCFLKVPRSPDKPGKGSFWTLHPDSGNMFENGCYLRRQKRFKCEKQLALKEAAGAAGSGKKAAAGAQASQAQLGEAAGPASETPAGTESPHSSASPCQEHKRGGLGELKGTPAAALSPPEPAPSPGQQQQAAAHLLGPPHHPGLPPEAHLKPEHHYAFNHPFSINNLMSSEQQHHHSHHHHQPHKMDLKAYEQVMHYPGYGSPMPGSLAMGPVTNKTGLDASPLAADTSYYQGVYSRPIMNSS
Chain of Retinoic acid receptor alpha (Homo sapiens) (P10276 whole entry, looked up): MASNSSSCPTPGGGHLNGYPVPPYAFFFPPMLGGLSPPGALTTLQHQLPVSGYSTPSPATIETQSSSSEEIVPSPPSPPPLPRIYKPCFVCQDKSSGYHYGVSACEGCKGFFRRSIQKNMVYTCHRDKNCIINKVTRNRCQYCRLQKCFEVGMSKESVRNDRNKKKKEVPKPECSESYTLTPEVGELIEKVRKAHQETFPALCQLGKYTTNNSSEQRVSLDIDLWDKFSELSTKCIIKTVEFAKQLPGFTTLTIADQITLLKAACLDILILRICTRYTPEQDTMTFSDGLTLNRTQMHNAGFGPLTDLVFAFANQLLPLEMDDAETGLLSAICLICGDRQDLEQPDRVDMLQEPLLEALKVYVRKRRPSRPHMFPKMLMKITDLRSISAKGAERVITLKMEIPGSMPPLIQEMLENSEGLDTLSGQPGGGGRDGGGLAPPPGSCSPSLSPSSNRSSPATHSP
Chain of Aryl hydrocarbon receptor (Homo sapiens) (P35869 whole entry, looked up): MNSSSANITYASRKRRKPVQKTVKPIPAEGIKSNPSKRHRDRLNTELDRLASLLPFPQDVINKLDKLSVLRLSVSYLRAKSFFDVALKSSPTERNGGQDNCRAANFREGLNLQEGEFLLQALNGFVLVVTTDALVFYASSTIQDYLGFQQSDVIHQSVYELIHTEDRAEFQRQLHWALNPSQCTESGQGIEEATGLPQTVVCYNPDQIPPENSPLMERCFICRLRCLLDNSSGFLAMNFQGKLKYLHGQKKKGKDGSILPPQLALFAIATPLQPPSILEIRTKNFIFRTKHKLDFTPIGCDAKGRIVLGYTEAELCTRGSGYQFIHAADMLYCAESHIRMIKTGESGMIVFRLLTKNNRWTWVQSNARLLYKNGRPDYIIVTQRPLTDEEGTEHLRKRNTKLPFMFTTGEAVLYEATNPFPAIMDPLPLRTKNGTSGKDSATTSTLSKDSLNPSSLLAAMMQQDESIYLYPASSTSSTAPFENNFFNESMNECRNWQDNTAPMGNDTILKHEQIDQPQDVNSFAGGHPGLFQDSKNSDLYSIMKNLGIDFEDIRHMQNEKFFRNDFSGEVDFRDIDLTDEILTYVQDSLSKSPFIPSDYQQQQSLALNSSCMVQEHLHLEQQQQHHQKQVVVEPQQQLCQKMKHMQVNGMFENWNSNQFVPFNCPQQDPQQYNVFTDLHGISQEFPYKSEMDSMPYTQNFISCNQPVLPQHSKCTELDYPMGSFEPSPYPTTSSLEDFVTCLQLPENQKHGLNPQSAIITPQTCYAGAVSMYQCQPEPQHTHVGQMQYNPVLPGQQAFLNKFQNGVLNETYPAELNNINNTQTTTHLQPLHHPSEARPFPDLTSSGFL

Take `c1ccc2c(c1)[nH]c1ccccc12`: the outcome in assay [1], in assay [2], in assay [3], in assay [4], in assay [5] and in [7] was inactive. In addition, the call in assay [8], in [9], in [10], in assay [11], in assay [12] and in [13] was inactive. Also, the result in assay [14], in assay [15], in assay [16], in assay [17], in assay [18] and in assay [19] was inactive. For the same compound, the result in assay [20] was inactive. Also, in [6], the AC50 is 18 µM (active).
`CCCCCCCC(=O)OCC`: the compound was classed as inactive in [1], in [2], in assay [3], in assay [4], in assay [5] and in assay [6]. The compound was called inactive in assay [7], in [8], in assay [9], in assay [10], in assay [11] and in [12]. Moreover, the outcome in assay [13], in assay [14], in [15], in assay [16], in [17] and in assay [18] was inactive. The result in assay [19] and in assay [20] was inactive.
`O=C(O[C@@H]1Cc2c(O)cc(O)cc2O[C@@H]1c1cc(O)c(O)c(O)c1)c1cc(O)c(O)c(O)c1`: the outcome in [1], in assay [2], in assay [3], in [5], in assay [6] and in assay [8] was inactive. The call in assay [10], in assay [11], in assay [12], in assay [13], in [14] and in [15] was inactive. Besides, the compound was called inactive in [16], in [17], in [18], in assay [19] and in assay [20]. Also, the AC50 in [4] is 20.8 µM (active); in assay [7], 72.5 µM (active); in [9], 3.86 µM (active).

What is called AC50 is the midpoint of the concentration-response curve, whichever way the signal moves.
